From publication PMC5540273 (PLoS ONE, 2017)

What was measured:
Conditions in all cases: concentration: 1 μM, replicates: in singlicate; n = 1
CAMK1B = test system: CAMK1B
CAMK1D = test system: CAMK1D
CAMK1G = test system: CAMK1G
CAMK1 = test system: CAMK1
CAMK2A = test system: CAMK2A
CAMK2B = test system: CAMK2B
CAMK2D = test system: CAMK2D
CAMK2G = test system: CAMK2G
CAMK4 = test system: CAMK4
CAMKK1 = test system: CAMKK1
CAMKK2 = test system: CAMKK2
CASK = test system: CASK
CDC2L1 = test system: T1, CDC2L1
T1 construct: gene CDK11B

CDC2L2 = test system: CDC2L2
CDC2L5 = test system: T2, CDC2L5
T2 construct: gene CDK13

CDK11 = test system: T3, CDK11
T3 construct: gene CDK19

CDK2 = test system: CDK2
CDK3 = test system: CDK3
CDK4-cyclinD1 = test system: CDK4-cyclinD1
CDK4-cyclinD3 = test system: CDK4-cyclinD3
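Also: KINOMEscan kinase panel screen.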

| Structure (SMILES) | %Inh (CAMK1B) [%] | %Inh (CAMK1D) [%] | %Inh (CAMK1G) [%] | %Inh (CAMK1) [%] | %Inh (CAMK2A) [%] | %Inh (CAMK2B) [%] | %Inh (CAMK2D) [%] | %Inh (CAMK2G) [%] | %Inh (CAMK4) [%] | %Inh (CAMKK1) [%] | %Inh (CAMKK2) [%] | %Inh (CASK) [%] | %Inh (CDC2L1) [%] | %Inh (CDC2L2) [%] | %Inh (CDC2L5) [%] | %Inh (CDK11) [%] | %Inh (CDK2) [%] | %Inh (CDK3) [%] | %Inh (CDK4-cyclinD1) [%] | %Inh (CDK4-cyclinD3) [%] |
| --- | --- | --- | --- | --- | --- | --- | --- | --- | --- | --- | --- | --- | --- | --- | --- | --- | --- | --- | --- | --- |
| Cc1cc(NCC(c2ccccc2)c2ccccc2)nc(NCc2ccc(C(F)(F)F)cc2)n1 [GW497681] | 0 | 17 | 3 | 12 | 0 | 0 | 13 | 25 | 0 | 5 | 23 | 0 | 0 | 5 | 0 | 0 | 0 | 0 | 0 | 0 |
| O=S(=O)(c1ccc(-c2ccnc3[nH]ccc23)cc1)N1CCCC1 [GSK846226] | 30 | 31 | 33 | 39 | 47 | 12 | 44 | 34 | 0 | 2 | 23 | 5 | 0 | 17 | 0 | 2 | 0 | 1 | 0 | 0 |
| COc1ccc(C2=C(Nc3cccc(C(=O)O)c3)C(=O)NC2=O)cc1 [SB-390765] | 44 | 18 | 0 | 23 | 5 | 0 | 16 | 26 | 0 | 0 | 7 | 15 | 17 | 13 | 8 | 0 | 12 | 7 | 0 | 0 |
| COc1ccccc1CNC(=O)c1cc(C(=O)c2ccccc2C)c[nH]1 [GSK364507] | 7 | 0 | 0 | 9 | 0 | 0 | 0 | 12 | 0 | 7 | 5 | 12 | 0 | 19 | 0 | 15 | 0 | 10 | 0 | 7 |
| Cc1cccc(-c2nc(-c3ccc(S(C)(=O)=O)cc3)sc2-c2ccnc(NCCc3ccccc3)c2)c1 | 0 | 0 | 16 | 31 | 0 | 0 | 7 | 9 | 0 | 13 | 0 | 18 | 6 | 0 | 44 | 0 | 0 | 0 | 0 | 0 |
| CCCc1ccc(S(=O)(=O)NC2CCN(c3ccnc(Nc4ccc(F)cc4)n3)C2)cc1 (stereo not shown) [GSK1379715] | 6 | 0 | 0 | 0 | 0 | 0 | 0 | 0 | 0 | 12 | 0 | 4 | 0 | 0 | 98.6 | 5 | 0 | 22 | 0 | 0 |
| Cn1cncc1-c1ccc2ncnc(Nc3ccc(OCc4ccccc4)cc3)c2c1 [GW320571] | 11 | 23 | 16 | 23 | 0 | 0 | 9 | 10 | 23 | 0 | 0 | 0 | 0 | 0 | 0 | 10 | 4 | 2 | 0 | 13 |
| Cc1ccc(NC(=O)Nc2cc(C(C)(C)C)nn2-c2ccccc2)cc1 [GSK1014915] | 33 | 3 | 0 | 0 | 0 | 0 | 0 | 14 | 0 | 12 | 0 | 12 | 31 | 7 | 0 | 62 | 0 | 8 | 0 | 4 |
| Cc1c(O)cccc1Nc1ccnc2ccc(C(F)(F)F)cc12.Cl [GW466413] | 2 | 7 | 0 | 1 | 0 | 0 | 0 | 0 | 0 | 12 | 3 | 0 | 0 | 0 | 0 | 17 | 0 | 0 | 0 | 0 |
| Cc1cccc(-c2nc(Nc3cccc(C(N)=O)c3)c3ccccc3n2)n1 [GW876019] | 0 | 0 | 9 | 0 | 0 | 0 | 7 | 0 | 3 | 12 | 0 | 30 | 0 | 2 | 10 | 8 | 0 | 59 | 18 | 0 |
| COc1ccccc1-c1ccc2c(NC(=O)C3CC3)n[nH]c2n1 [SB-711239] | 33 | 12 | 27 | 4 | 0 | 0 | 16 | 9 | 0 | 9 | 0 | 8 | 0 | 3 | 2 | 19 | 0 | 8 | 9 | 0 |
| CC(=O)Nc1nc2cnc(Nc3cc(NC(=O)c4cccc(CCC#N)c4)ccc3C)nc2s1 | 0 | 30 | 0 | 25 | 20 | 0 | 0 | 0 | 15 | 0 | 0 | 10 | 6 | 9 | 36 | 2 | 3 | 0 | 0 | 0 |
| O=C(Nc1ccccc1)Nc1cccc(Oc2ccc3nccn3n2)c1 | 0 | 3 | 0 | 0 | 0 | 0 | 0 | 3 | 7 | 0 | 0 | 16 | 0 | 5 | 0 | 0 | 0 | 10 | 24 | 0 |
| COc1cccc(NC(=O)NC2CCN(c3ccnc(Nc4ccc(F)cc4)n3)C2)c1 (stereo not shown) [GSK1379721] | 27 | 12 | 0 | 10 | 0 | 0 | 6 | 22 | 0 | 18 | 14 | 7 | 0 | 14 | 0 | 59 | 0 | 18 | 0 | 0 |
